Experimental data reported in PubChem BioAssay (EPA / NIEHS).
Where “and” joins values, the source holds several entries; their conditions need not be identical. Identical values can stand only once. Where a structure was tested more than once in an assay, its records may differ in their call. Calls of active or inactive are those of the source. The calls were made as follows: active = hit-call score of the fitted dose curve at least 0.9, where 1 is the maximum; inactive = score below 0.9.

Read-out: Interleukin-1 alpha (IL1a), IL1A (gene 3552)
Test: BSK_BE3C_IL1a: BioMAP Diversity Plus: BE3C Assay for Interleukin-1 alpha (IL1a) Biomarker Activity (AID 2283016)
Settings: primary human bronchial epithelial cells; actives raise or lower the signal
How it was run: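 Human primary bronchial epithelial cells, 24 h chemical exposure; IL-1a quantified by ELISA, fitted bidirectionally against DMSO. Cytotoxicity assessed in parallel by SRB total-protein staining at the time of measurement.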

`C=CC(F)(F)C(F)(F)C(F)(F)C(F)(F)C(F)(F)C(F)(F)C(F)(F)C(F)(F)C=C` was tested. Which outcome did it give?
Its outcome is “inactive”.

With `FC(F)(F)C(F)(F)C(F)(F)C(F)(F)C(F)(F)C(F)(F)C(F)(F)C(F)(F)F` as the compound, how does the outcome read?
The outcome was “inactive”.

For `N=C(N)C(F)(F)C(F)(F)C(F)(F)C(F)(F)C(F)(F)C(F)(F)C(F)(F)F`, which outcome is on record?
The outcome was “inactive”.

`FC(F)(F)C(F)(F)C(F)(F)C(F)(F)C(F)(F)C(F)(F)CC1CO1` (stereo not drawn) was tested. Which outcome did it give?
The outcome was “inactive”.

Read-out: Monocyte Chemoattractant Protein-1 (MCP1), CCL2 (gene 6347)
Test: BSK_3C_MCP1: BioMAP Diversity Plus: 3C Assay for Monocyte Chemoattractant Protein-1 (MCP1) Biomarker Activity (AID 2283017)
Settings: primary human endothelial cells (HUVEC); actives raise or lower the signal
How it was run: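 Using human vascular primary endothelium, researchers measured MCP-1 by ELISA 24 h after treatment, with DMSO serving as negative control for bidirectional fitting.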

How did the outcome turn out when `O=C(O)C(F)(F)C(F)(F)C(F)(F)C(F)(F)C(F)(F)C(F)(F)C(F)(F)C(F)(F)C(F)(F)C(F)(F)C(F)(F)C(F)(F)F` was run?
The outcome was “inactive”.

Which outcome does the source give for `O=S(=O)(O)C(F)(F)C(F)(F)C(F)(F)C(F)(F)C(F)(F)C(F)(F)C(F)(F)F` here?
Its outcome is “inactive”.

For `FC(F)(F)C(F)(F)C(F)(F)C(F)(F)CCI`, which outcome is on record?
The outcome was “inactive”.

Which AC50 does the source give for `O=C(O)C(F)(F)C(F)(F)C(F)(F)C(F)(F)C(F)(F)C(F)(F)C(F)(F)C(F)(F)Cl` here?
Its AC50 is 47.5 µM (active) and 30 µM (active).

With `Cc1ccc(S(=O)(=O)OCC(F)(F)C(F)(F)C(F)(F)C(F)(F)C(F)(F)C(F)F)cc1` as the compound, how does the outcome read?
Its outcome is “inactive”.

How did the outcome turn out when `FC(F)(F)C(F)(F)C(F)(F)CI` was run?
The outcome was “inactive”.

Which outcome does the source give for `O=C(O)C(F)(F)C(F)(F)C(F)(F)C(F)(F)F` here?
The outcome was “inactive”.

For `Nc1ccc([N+](=O)[O-])cc1O`, which outcome is on record?
The outcome was “inactive”.

With `FC(F)(F)C(F)(F)C(F)(F)C(F)(F)C(F)(F)CCI` as the compound, how does the outcome read?
Its outcome is “inactive”.

`O=C(O)C(F)(F)C(F)(F)C(F)(F)C(F)(F)C(F)(F)C(F)(F)C(F)(F)C(F)(F)C(F)(F)C(F)(F)C(F)(F)C(F)(F)C(F)(F)F` was tested. Which outcome did it give?
The outcome was “inactive”.

`CCCCCCCCCCCCCCCC[N+](C)(C)Cc1ccccc1` was tested. Which AC50 did it give?
The AC50 was 5 µM (active).

For `OCC(F)(F)C(F)(F)C(F)(F)F`, which outcome is on record?
The outcome was “inactive”.

For `O=C(O)C(F)(F)C(F)(F)F`, which AC50 is on record?
Its AC50 is 23 µM (active).

And the outcome?
The outcome was “inactive”.

`CCc1c(Br)c(Br)c(Br)c(Br)c1Br` was tested. Which outcome did it give?
The outcome was “inactive”.

With `O=C(O)C(F)(OC(F)(F)C(F)(OC(F)(F)C(F)(F)C(F)(F)F)C(F)(F)F)C(F)(F)F` (stereo not drawn) as the compound, how does the outcome read?
The outcome was “inactive”.

How did the outcome turn out when `Oc1ccc(Nc2ccccc2)cc1` was run?
Its outcome is “inactive”.

How did the outcome turn out when `C=CC(F)(F)C(F)(F)C(F)(F)C(F)(F)C(F)(F)C(F)(F)C(F)(F)C(F)(F)C=C` was run?
The outcome was “inactive”.

With `FC(F)(F)C(F)(F)C(F)(F)C(F)(F)C(F)(F)C(F)(F)C(F)(F)C(F)(F)F` as the compound, how does the outcome read?
Its outcome is “inactive”.

For `N=C(N)C(F)(F)C(F)(F)C(F)(F)C(F)(F)C(F)(F)C(F)(F)C(F)(F)F`, which AC50 is on record?
The AC50 was 46.3 µM (active).

And the outcome?
Its outcome is “inactive”.

With `FC(F)(F)C(F)(F)C(F)(F)C(F)(F)C(F)(F)C(F)(F)CC1CO1` (stereo not drawn) as the compound, how does the outcome read?
Its outcome is “inactive”.

Read-out: Monocyte Chemoattractant Protein-1 (MCP1), CCL2 (gene 6347)
Test: BSK_4H_MCP1: BioMAP Diversity Plus: 4H Assay for Monocyte Chemoattractant Protein-1 (MCP1) Biomarker Activity (AID 2283018)
Settings: primary human endothelial cells (HUVEC); actives raise or lower the signal
How it was run: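 Human umbilical vein endothelial cells (4H system) exposed to chemicals for 24 h in 96-well format. MCP-1 measured by ELISA; bidirectional fitting against DMSO, with SRB total-protein staining in parallel cultures for cytotoxicity.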

For `O=C(O)C(F)(F)C(F)(F)C(F)(F)C(F)(F)C(F)(F)C(F)(F)C(F)(F)C(F)(F)C(F)(F)C(F)(F)C(F)(F)C(F)(F)F`, which outcome is on record?
Its outcome is “inactive”.

With `O=S(=O)(O)C(F)(F)C(F)(F)C(F)(F)C(F)(F)C(F)(F)C(F)(F)C(F)(F)F` as the compound, how does the outcome read?
The outcome was “inactive”.

How did the outcome turn out when `FC(F)(F)C(F)(F)C(F)(F)C(F)(F)CCI` was run?
The outcome was “inactive”.

`O=C(O)C(F)(F)C(F)(F)C(F)(F)C(F)(F)C(F)(F)C(F)(F)C(F)(F)C(F)(F)Cl` was tested. Which outcome did it give?
Its outcome is “inactive”.

For `Cc1ccc(S(=O)(=O)OCC(F)(F)C(F)(F)C(F)(F)C(F)(F)C(F)(F)C(F)F)cc1`, which outcome is on record?
Its outcome is “inactive”.

Which outcome does the source give for `FC(F)(F)C(F)(F)C(F)(F)CI` here?
Its outcome is “inactive”.

With `O=C(O)C(F)(F)C(F)(F)C(F)(F)C(F)(F)F` as the compound, how does the outcome read?
The outcome was “inactive”.

Which outcome does the source give for `Nc1ccc([N+](=O)[O-])cc1O` here?
Its outcome is “inactive”.

`FC(F)(F)C(F)(F)C(F)(F)C(F)(F)C(F)(F)CCI` was tested. Which outcome did it give?
The outcome was “inactive”.

`O=C(O)C(F)(F)C(F)(F)C(F)(F)C(F)(F)C(F)(F)C(F)(F)C(F)(F)C(F)(F)C(F)(F)C(F)(F)C(F)(F)C(F)(F)C(F)(F)F` was tested. Which outcome did it give?
Its outcome is “inactive”.

How did the AC50 turn out when `CCCCCCCCCCCCCCCC[N+](C)(C)Cc1ccccc1` was run?
The AC50 was 1.37 µM (active).

How did the outcome turn out when `OCC(F)(F)C(F)(F)C(F)(F)F` was run?
The outcome was “inactive”.

`O=C(O)C(F)(F)C(F)(F)F` was tested. Which outcome did it give?
The outcome was “inactive”.

How did the outcome turn out when `CCc1c(Br)c(Br)c(Br)c(Br)c1Br` was run?
Its outcome is “inactive”.

How did the outcome turn out when `O=C(O)C(F)(OC(F)(F)C(F)(OC(F)(F)C(F)(F)C(F)(F)F)C(F)(F)F)C(F)(F)F` (stereo not drawn) was run?
Its outcome is “inactive”.

`Oc1ccc(Nc2ccccc2)cc1` was tested. Which AC50 did it give?
The AC50 was 9.6 µM (active).

Which outcome does the source give for `C=CC(F)(F)C(F)(F)C(F)(F)C(F)(F)C(F)(F)C(F)(F)C(F)(F)C(F)(F)C=C` here?
The outcome was “inactive”.

`FC(F)(F)C(F)(F)C(F)(F)C(F)(F)C(F)(F)C(F)(F)C(F)(F)C(F)(F)F` was tested. Which outcome did it give?
Its outcome is “inactive”.

How did the outcome turn out when `N=C(N)C(F)(F)C(F)(F)C(F)(F)C(F)(F)C(F)(F)C(F)(F)C(F)(F)F` was run?
Its outcome is “inactive”.

`FC(F)(F)C(F)(F)C(F)(F)C(F)(F)C(F)(F)C(F)(F)CC1CO1` (stereo not drawn) was tested. Which outcome did it give?
The outcome was “inactive”.

Read-out: Human Leukocyte Antigen - DR isotype (HLADR), HLA-DRA (gene 3122)
Test: BSK_3C_HLADR: BioMAP Diversity Plus: 3C Assay for Human Leukocyte Antigen - DR isotype (HLADR) Biomarker Activity (AID 2283019);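 as to outcome: ELISA of cell-surface HLA-DR on HUVEC 24 h after dosing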
Settings: primary human endothelial cells (HUVEC); actives raise or lower the signal
How it was run: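 Compound added to primary HUVEC cultures, 24 h incubation, then HLA-DR determined by ELISA; endpoint derived by bidirectional fitting relative to DMSO negative control.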

How did the outcome turn out when `FC(F)(F)C(F)(F)C(F)(F)C(F)(F)CCI` was run?
Its outcome is “inactive”.

With `O=C(O)C(F)(F)C(F)(F)C(F)(F)C(F)(F)C(F)(F)C(F)(F)C(F)(F)C(F)(F)Cl` as the compound, how does the AC50 read?
The AC50 was 53.3 µM (active) and 49 µM (active).

Which outcome does the source give for `Nc1ccc([N+](=O)[O-])cc1O` here?
Its outcome is “inactive”.

How did the AC50 turn out when `CCCCCCCCCCCCCCCC[N+](C)(C)Cc1ccccc1` was run?
The AC50 was 977 nM (active).

With `OCC(F)(F)C(F)(F)C(F)(F)F` as the compound, how does the outcome read?
The outcome was “inactive”.

`Oc1ccc(Nc2ccccc2)cc1` was tested. Which AC50 did it give?
Its AC50 is 20000 nM (active).

Which outcome does the source give for `FC(F)(F)C(F)(F)C(F)(F)C(F)(F)C(F)(F)C(F)(F)CC1CO1` (stereo not drawn) here?
Its outcome is “inactive”.
